Our source for the composite z-score, composite Z-score and z-score values is PubChem BioAssay.

Calls of active or inactive are those of the source.

One assay addresses Albumin (Bos taurus) (UniProt P02769). Nature of the assay: bovine serum albumin binders on microarray, profiling panel, artefact control for SMM control protein annotation, biochemical, small-molecule microarray, Alexa647 label, 635/667 nm fluorescence (AID 1118).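 Note: score merges 667 nm emission intensity and signal-to-noise per printed compound spot.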 Conditions: BSA-A647 binding, fluorescence 635 nm, higher = more signal.
Assay [1] can be described thus: small-molecule microarray binders of probe aXIP, primary screen, biochemical, NeuroSMM set, 635/667 nm fluorescence (AID 1119).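 Note: probe is the protein aXip251-270 applied at 1 µg/mL to compound-printed slides; binding of probe to printed compounds measured as 667 nm fluorescence plus signal to noise.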 Conditions: higher = more signal, called active from +8 up or from −8 down.
The nature of assay [2]: small-molecule binders of probe aNOTCH3, primary screen, biochemical, small-molecule microarray, 635/667 nm fluorescence (AID 1120).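 Note: probe is a biotin-tagged antibody raised against NOTCH3 rather than NOTCH3 protein; score merges spot fluorescence near 667 nm with spot signal to noise.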 Particulars: higher = more signal.
A short description of assay [3]: small-molecule binders of probe aNOTCH2, primary screen, biochemical, small-molecule microarray, 635/667 nm fluorescence (AID 1121).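 Note: score merges feature fluorescence read at 667 nm with its signal to noise.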 Conditions: higher = more signal.
The target of assay [4] is Carbonic anhydrase 2 (Homo sapiens) (UniProt P00918). Nature of the assay: CAII small-molecule binders, profiling panel, biochemical, small-molecule microarray, Alexa647-labelled CAII (AID 1122). Conditions: CAII-A647 binding fluorescence, higher = more signal.
A short description of assay [5]: COS7 lysate on small-molecule microarray, probe aHis, 635 nm (AID 1123).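 Note: z-score combines 667nm fluorescence intensity with signal-to-noise per printed compound spot.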 Particulars: COS7 cell lysate, fluorescence, higher = more signal.
A short description of assay [6]: compound binding in COS7 lysate, probe aLAP1, primary screen, cell lysate, small-molecule microarray (AID 1124).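 Note: lysate comes from COS7 cells expressing LAP1 and is applied at 0.3 µg/mL; score merges spot fluorescence near 667 nm with signal-to-noise over triplicate slides.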 Conditions: probe aLAP1, fluorescence, higher = more signal.
For a further assay, the system named is Sam68 (KHDRBS1). Kind of assay: Sam68 small-molecule binders, primary screen, biochemical, small-molecule microarray, 635 nm fluorescence (AID 1125).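 Note: score merges 667 nm channel intensity with signal to noise over triplicate slides.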 Conditions: small-molecule microarray binding, higher = more signal.
Assay [7] has as its system Chordin-like protein 2 (CHRDL2). Kind of assay: CHRDL2 small-molecule binders, primary screen, biochemical, small-molecule microarray, 635 nm fluorescence (AID 1126).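 Note: printed compound slides probed with Chrdl2 protein at 4 µg/mL for 1 h at 4 C; score merges 667 nm emission intensity with signal to noise over three replicate slides.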 Conditions: small-molecule microarray binding, fluorescence 635 nm; higher = more signal.
For assay [8], the target named is Concanavalin-A (Canavalia ensiformis) (UniProt P02866). Kind of assay: ConA small-molecule binders, primary screen, artefact control for SMM control protein annotation, biochemical, small-molecule microarray, Alexa647 label, 635 nm (AID 1127).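 Note: z combines 667 nm emission intensity with signal-to-noise across three replicate slides.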 Particulars: ConA-A647 binding fluorescence, higher = more signal.
Assay [9] is described as follows: anti-His antibody binders, primary screen, artefact control for SMM control protein annotation, biochemical, small-molecule microarray, 635 nm fluorescence (AID 1128).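 Note: score merges feature fluorescence with signal-to-noise for each printed compound spot.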 Conditions: anti-His Alexa647 antibody binding, higher = more signal.
For assay [10], the system named is Human papillomavirus type 1a E7 protein (residues 1-88). Nature of the assay: HPV1a E7 small-molecule binders, primary screen, biochemical, small-molecule microarray, residues 1-88, 635 nm (AID 1129). Particulars: small-molecule microarray binding, fluorescence 635 nm; higher = more signal.
Assay [11] deals with Focal adhesion kinase 1 (Homo sapiens) (UniProt Q05397). Kind of assay: small-molecule microarray binders of FAK, primary screen, biochemical, 635/667 nm fluorescence, BSA, DTT (AID 1130).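 Note: composite of spot emission at 667 nm and signal to noise over triplicate slides.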 Conditions: PTK2 binding, 635 nm fluorescence, higher = more signal.
In assay [12] the test system is Fibrinogen (Alexa647-labelled). Kind of assay: fibrinogen binders on compound microarrays, profiling panel, artefact control for SMM control-protein annotation, biochemical, small-molecule microarray, 635/667 nm fluorescence (AID 1131).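 Note: z-score merges 667 nm fluorescence with per-spot signal-to-noise over triplicate slides.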 Particulars: fibrinogen-A647 binding fluorescence, higher = more signal.
In assay [13] the target is Follistatin (Homo sapiens) (UniProt P19883). Kind of assay: follistatin binders on small-molecule microarrays, primary screen, biochemical, small-molecule microarray, 635/667 nm fluorescence (AID 1132). Particulars: FST binding, 635 nm fluorescence, higher = more signal.
Assay [14] concerns the target Fibroblast growth factor 2 (Homo sapiens) (UniProt P09038). Nature of the assay: FGF2 binders on small-molecule microarrays, primary screen, biochemical, small-molecule microarray, 635/667 nm fluorescence (AID 1133). Conditions: small-molecule microarray binding, FGF2, fluorescence 635/667; higher = more signal.
Assay [15] is described as follows: mitochondrial membrane potential change in A549 cells, profiling panel, cell-based, JC-1 fluorescence, basal, 24 h, 100 nL (AID 1138).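 Note: A549 lung adenocarcinoma cells under basal conditions with no added stimulus; test concentration not given here.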 Conditions: higher = more signal.
A further assay concerns Lefty1. Nature of the assay: Lefty1 binders on small-molecule microarrays, primary screen, biochemical, small-molecule microarray, 635/667 nm fluorescence (AID 1139). Particulars: small-molecule microarray binding, fluorescence 635/667; higher = more signal.
In assay [16] the test system is wheat germ agglutinin (Triticum aestivum), Alexa647-labelled. Nature of the assay: wheat germ agglutinin binders on compound microarrays, profiling panel, artefact control for SMM control-protein annotation, biochemical, small-molecule microarray, 635/667 nm fluorescence (AID 1140).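 Note: score merges 667 nm feature emission with signal to noise over triplicate slides.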 Particulars: WGA-A647 binding, 635 nm fluorescence, higher = more signal.
For assay [17], the target named is Luciferin 4-monooxygenase (Photinus pyralis) (UniProt P08659). Nature of the assay: firefly luciferase enzyme inhibitors, primary screen, biochemical, luminescence, purified enzyme, 2006 set (AID 1141).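 Note: cell-free assay with purified firefly luciferase at 100 ng per well in PBS; test concentration not given here.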 Conditions: SteadyGlo luminescence, 30 min, higher = more signal, called active from +8 up or from −8 down.
Luciferin 4-monooxygenase (Photinus pyralis), sequence (P08659 whole entry, looked up): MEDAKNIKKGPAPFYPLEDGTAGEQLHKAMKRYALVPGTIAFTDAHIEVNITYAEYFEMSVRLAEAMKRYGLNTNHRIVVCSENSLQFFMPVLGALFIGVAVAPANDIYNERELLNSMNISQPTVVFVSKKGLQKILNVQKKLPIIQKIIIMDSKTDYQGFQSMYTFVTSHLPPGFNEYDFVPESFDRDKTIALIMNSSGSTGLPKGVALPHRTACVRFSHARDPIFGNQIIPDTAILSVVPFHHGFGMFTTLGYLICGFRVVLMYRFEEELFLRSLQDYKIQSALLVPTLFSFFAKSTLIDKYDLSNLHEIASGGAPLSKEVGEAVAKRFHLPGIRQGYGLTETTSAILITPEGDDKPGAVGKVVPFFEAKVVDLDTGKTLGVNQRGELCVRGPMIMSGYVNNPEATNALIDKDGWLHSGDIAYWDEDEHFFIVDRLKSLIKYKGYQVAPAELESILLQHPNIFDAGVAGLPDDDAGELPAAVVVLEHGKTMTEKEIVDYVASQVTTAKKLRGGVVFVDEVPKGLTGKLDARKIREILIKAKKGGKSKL

Fibroblast growth factor 2 (Homo sapiens), sequence (P09038 whole entry, looked up): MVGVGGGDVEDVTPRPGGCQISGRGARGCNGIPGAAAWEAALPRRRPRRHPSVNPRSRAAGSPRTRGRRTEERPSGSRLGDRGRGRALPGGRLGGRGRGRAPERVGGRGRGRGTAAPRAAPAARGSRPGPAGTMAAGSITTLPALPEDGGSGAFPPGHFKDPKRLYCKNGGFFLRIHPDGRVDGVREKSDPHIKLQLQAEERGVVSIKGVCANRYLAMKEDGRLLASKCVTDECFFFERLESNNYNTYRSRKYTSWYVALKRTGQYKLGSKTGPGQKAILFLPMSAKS
Focal adhesion kinase 1 (Homo sapiens), sequence (Q05397 whole entry, looked up): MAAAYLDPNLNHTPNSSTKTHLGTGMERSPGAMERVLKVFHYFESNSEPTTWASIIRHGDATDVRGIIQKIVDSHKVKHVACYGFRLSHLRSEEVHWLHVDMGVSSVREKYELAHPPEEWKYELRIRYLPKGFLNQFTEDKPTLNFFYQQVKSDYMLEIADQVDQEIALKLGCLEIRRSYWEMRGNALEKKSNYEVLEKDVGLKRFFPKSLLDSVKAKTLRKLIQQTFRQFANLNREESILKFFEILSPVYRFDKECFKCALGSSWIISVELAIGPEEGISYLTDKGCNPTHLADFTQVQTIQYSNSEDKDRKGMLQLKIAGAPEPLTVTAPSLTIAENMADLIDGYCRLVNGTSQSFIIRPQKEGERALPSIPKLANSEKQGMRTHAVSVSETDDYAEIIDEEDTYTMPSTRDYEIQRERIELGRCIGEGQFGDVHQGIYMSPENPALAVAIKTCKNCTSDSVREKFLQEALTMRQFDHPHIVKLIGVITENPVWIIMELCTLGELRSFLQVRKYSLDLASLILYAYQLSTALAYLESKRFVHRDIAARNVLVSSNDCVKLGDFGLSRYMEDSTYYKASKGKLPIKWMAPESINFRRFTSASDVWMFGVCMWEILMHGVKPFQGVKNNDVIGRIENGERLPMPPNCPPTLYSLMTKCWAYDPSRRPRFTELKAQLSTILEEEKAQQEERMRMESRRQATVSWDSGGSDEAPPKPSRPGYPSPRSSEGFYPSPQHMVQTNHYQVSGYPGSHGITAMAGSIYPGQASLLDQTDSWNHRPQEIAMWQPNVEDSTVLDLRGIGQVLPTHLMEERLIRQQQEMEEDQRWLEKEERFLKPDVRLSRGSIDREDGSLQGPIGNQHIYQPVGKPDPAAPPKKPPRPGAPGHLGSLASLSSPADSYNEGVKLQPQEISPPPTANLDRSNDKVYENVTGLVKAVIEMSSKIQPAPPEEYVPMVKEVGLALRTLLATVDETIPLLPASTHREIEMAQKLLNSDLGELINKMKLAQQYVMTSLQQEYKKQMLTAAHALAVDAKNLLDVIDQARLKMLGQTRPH
Follistatin (Homo sapiens), sequence (P19883 whole entry, looked up): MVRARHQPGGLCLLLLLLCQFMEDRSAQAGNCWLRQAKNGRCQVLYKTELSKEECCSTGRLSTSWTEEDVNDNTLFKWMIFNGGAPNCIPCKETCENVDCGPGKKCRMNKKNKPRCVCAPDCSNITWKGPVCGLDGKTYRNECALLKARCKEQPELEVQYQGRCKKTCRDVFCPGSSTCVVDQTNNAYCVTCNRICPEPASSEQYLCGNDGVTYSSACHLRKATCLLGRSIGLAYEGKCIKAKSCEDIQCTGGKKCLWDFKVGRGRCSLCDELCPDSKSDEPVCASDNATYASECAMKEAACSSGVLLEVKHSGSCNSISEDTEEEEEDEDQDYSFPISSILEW
Concanavalin-A (Canavalia ensiformis), sequence (P02866 whole entry, looked up): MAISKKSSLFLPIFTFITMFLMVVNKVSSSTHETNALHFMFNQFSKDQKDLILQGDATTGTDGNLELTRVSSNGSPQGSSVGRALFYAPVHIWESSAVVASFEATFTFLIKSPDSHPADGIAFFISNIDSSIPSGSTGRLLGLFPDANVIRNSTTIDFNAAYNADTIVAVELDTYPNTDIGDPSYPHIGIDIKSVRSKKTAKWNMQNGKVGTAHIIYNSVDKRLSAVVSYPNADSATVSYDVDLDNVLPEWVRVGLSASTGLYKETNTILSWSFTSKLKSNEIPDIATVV
Albumin (Bos taurus), sequence (P02769 whole entry, looked up): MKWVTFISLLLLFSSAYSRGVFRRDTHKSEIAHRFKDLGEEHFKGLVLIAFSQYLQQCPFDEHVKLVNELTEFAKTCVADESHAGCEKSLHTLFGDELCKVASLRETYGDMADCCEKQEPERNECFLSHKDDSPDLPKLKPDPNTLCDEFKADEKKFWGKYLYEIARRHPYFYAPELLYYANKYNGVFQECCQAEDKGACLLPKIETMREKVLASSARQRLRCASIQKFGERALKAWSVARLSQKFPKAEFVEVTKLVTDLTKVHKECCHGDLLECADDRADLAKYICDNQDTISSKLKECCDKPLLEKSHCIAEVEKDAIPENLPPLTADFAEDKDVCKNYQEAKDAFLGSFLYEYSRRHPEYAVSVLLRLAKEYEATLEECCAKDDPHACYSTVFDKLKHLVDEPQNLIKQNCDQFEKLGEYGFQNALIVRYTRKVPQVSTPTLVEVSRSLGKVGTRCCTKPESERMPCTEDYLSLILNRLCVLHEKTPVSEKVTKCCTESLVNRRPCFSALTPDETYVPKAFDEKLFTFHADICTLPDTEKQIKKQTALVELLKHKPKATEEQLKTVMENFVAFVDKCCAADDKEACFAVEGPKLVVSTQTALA

For `COc1ccc(COC(=O)NN=C2C[C@@H](O)[C@@H](O)[C@@H]3[C@@H]4C(=O)N(C[C@@H]5CCCO5)C(=O)[C@@H]4CC[C@@H]23)cc1`, the composite z-score with Albumin (Bos taurus) is 0.0566; in assay [2] it was -0.128; in [3], -0.0832; in assay [4], 0.234; in assay [5] it was 0.727; in assay [6] it was 0.824. Further, the composite z-score was 0.78 with Sam68 (KHDRBS1); 0.508 in assay [7]; 0.327 in assay [8]; 0.365 in [9]; 0.275 in assay [10]; -0.2 in [11]. Besides, the composite z-score is 0.953 in [12]; 0.0253 in [13]; 0.104 in assay [14]; 0.0359 with Lefty1; 0.627 in [16]. The composite Z-score in assay [1] is 0.58 (inactive). Moreover, the z-score in assay [15] is 0.883; in [17] it was 0.181 (inactive).

Consider `COc1ccc(O[C@H]2C=C[C@@H](c3ccccc3)O[C@@H]2CON=C2c3cc(OC)ccc3O[C@H](c3cccc(OC)c3)[C@H]2O)cc1`, for which the composite z-score with Albumin (Bos taurus) was 0.322; in assay [2], -0.122; in [3], -0.255; in [4], 0.417; in assay [5], 0.567; in assay [6], 1.15. Also, the composite z-score in the assay on Sam68 (KHDRBS1) was 0.164; in assay [7] it was 0.171; in assay [8] it was -0.996; in [9], -0.622; in assay [10], 0.463; in assay [11], 0.121. Also, the composite z-score is -0.413 in assay [12]; 0.618 in assay [13]; 1.63 in [14]; 1.1 in the assay with Lefty1; 0.701 in assay [16]. Moreover, in assay [1], the composite Z-score was -0.222 (inactive). In addition, the z-score in [15] was 0.0904; in assay [17], 1.16 (inactive).

`CC(CCN1CCc2nc(-c3ccccc3)c(-c3ccccc3)cc2C1)=NO[C@@H](C)c1cc(-c2c(C)cc(C)cc2C)no1`: the composite z-score with Albumin (Bos taurus) is 0.554; in assay [2] it was -0.0918; in [3], -0.164; in [4], 0.0148; in assay [5], 0.157; in [6], -0.0375. The composite z-score with Sam68 (KHDRBS1) was -0.0575; in assay [7], -0.583; in [8] it was 0.613; in [9], 0.962; in assay [10], -0.444; in assay [11], -0.228. Besides, the composite z-score in assay [12] is 0.496; in [13], -0.289; in assay [14], -0.44; with Lefty1, -0.0591; in assay [16] it was 0.493. Also, in [1], the composite Z-score is 0.0956 (inactive). Moreover, the figures for the z-score in [15] and in [17] were 0.281 and 0.618 (inactive), respectively.

`CCN(CC)CC(O)CN1CCCCc2nc(C)c(C)cc21` (stereo not given): the composite z-score is 0.401 with Albumin (Bos taurus); 0.0026 in assay [2]; -0.195 in assay [3]; 0.367 in assay [4]; 0.243 in [5]; -0.072 in assay [6]. The composite z-score in the assay with Sam68 (KHDRBS1) is 0.334; in assay [7], 0.468; in [8], 0.363; in assay [9] it was 1; in [10], 0.546; in [11] it was -0.0492. For the same compound, the composite z-score in assay [12] was 0.0982; in assay [13], 0.355; in [14], 0.639; with Lefty1, 0.516; in assay [16], 0.944. Besides, the composite Z-score in [1] is -0.336 (inactive). For the same compound, the z-score is 1.09 in assay [15] and -1.12 (inactive) in assay [17].
